# Only some compounds are listed: those with a hit (about 9.3% of all), similar ones and a draw of the others.
# FLuc modulator – qHTS profiling assay for firefly luciferase inhibitor/activator using purifed enzyme and Km concentrations of substrates (counterscreen for miR-21 project); Luciferin 4-monooxygenase (Photinus pyralis), P08659; purified FLuc, Km substrates, luminescence inhibition; Potency, µM (highest dose often 57.5 µM), without a hit: at the top dose activity change, negative = inhibition, usual class: inhibitors; hit rate 6.9% among 360,000;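 also: plate controls were vehicle for no effect and reference inhibitor for full effect; nearly all actives have a fitted effect of over 55% in size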
# Target sequence (P08659 whole entry, looked up): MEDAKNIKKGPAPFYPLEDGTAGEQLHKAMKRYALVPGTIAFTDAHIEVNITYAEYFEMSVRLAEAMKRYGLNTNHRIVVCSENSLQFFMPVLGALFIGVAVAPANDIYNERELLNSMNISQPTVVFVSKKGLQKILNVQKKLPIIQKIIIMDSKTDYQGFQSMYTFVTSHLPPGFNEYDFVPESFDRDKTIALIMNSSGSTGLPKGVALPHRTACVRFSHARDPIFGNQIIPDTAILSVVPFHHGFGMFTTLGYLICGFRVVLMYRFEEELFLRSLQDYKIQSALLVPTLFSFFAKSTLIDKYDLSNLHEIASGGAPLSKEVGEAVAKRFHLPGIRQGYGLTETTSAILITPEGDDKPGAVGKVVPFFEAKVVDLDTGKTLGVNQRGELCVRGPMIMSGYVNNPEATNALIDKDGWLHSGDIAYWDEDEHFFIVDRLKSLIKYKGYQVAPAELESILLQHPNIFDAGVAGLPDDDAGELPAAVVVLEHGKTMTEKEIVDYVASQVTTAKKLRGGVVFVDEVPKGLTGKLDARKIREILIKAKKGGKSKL
#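 Biochemical qHTS of compounds, final roughly 60 µM downward over six points, against 10 nM purified firefly luciferase using Km concentrations of substrates (10 uM D-luciferin, 10 uM ATP) in Tris acetate pH 7.5 buffer; luminescence output.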
# ELG1 genotoxic – qHTS screen for small molecules that induce genotoxicity in human embryonic kidney (HEK293T) cells expressing luciferase-tagged ELG1; Potency, µM (titrated, usually from 46 µM), without a hit: at the highest dose activity change, positive = activation, usual class: activators; hit rate 1.3% among 330,000; HEK293T ELG1-luciferase reporter, luminescence, 16 h; AID 504466, 2011; also: % of control where 0% means no effect; nearly all actives have a fitted effect of over 60% in size
#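 After overnight (16 hr) compound treatment at 37 °C, ELG1-luciferase HEK293T cells were lysed with ONE-Glo; luminescence quantified 30 min later at room temperature.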
# NPC1 prom act – qHTS Assay for NPC1 Promoter Activators | Huh7 NPC1 promoter luciferase reporter, 24 h | Potency, µM (highest dose often 9.22 µM), for the others: top-dose activation, hits mostly activators | hit rate 2.4% among 320,000 | AID 485313, 2010; also: % of control where 0% means no effect; nearly all actives have a fitted effect of over 60% in size
#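 Huh7 reporter cells (NPC1 promoter driving luciferase) are dosed with compound for 24 h at 37 °C, 5% CO2; luciferase detection reagent is then added and luminescence measured after 10 min at ambient temperature.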
# Rab9 promoter act – qHTS Assay for Rab9 Promoter Activators. Huh7 Rab9 promoter-luciferase reporter, luminescence, 24 h. Potency, µM (titrated, usually from 9.22 µM), inactives show at the highest dose activation, negative = inhibition, actives largely listed as activators. hit rate 2.8% among 320,000. AID 485297, 2010; also: % of control where 0% means no effect; nearly all actives have a fitted effect of over 60% in size
#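 Rab9 promoter-driven luciferase in stably transfected Huh7 cells; 1500 cells/well rested 2 h, exposed to compound in DMSO for 24 h at 37 °C, 5% CO2. Luminescence read 10 min after adding luciferase reagent at ambient temperature.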
# SMN2 splice up – qHTS Assay for Enhancers of SMN2 Splice Variant Expression; HEK293 SMN2-luciferase splicing reporter, luminescence, 30-36 h; Potency, µM (top dose mostly 46.1 µM), inactives show at the highest dose activity change, positive = activation, actives largely listed as activators; hit rate 2.8% among 210,000; AID 1458, 2008; also: % of control where 0% means no effect; nearly all actives have a fitted effect of over 55% in size
#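 HEK293 cells carry an SMN2 minigene-luciferase reporter in which exon 7 inclusion puts luciferase in frame. Cells were seeded at 2000 cells/well, attached for 10-12 hours, then exposed to compounds for 30-36 hours at 37C before ONE-Glo luminescence.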
# ELG1 repair inh – qHTS screen for small molecules that inhibit ELG1-dependent DNA repair in human embryonic kidney (HEK293T) cells expressing luciferase-tagged ELG1. HEK293T ELG1-luciferase reporter, luminescence, 16 h; DNA damage induced by 5-fluorouridine. Potency, µM (titrated, usually from 46.1 µM), for the others: at the highest dose activity change, negative = inhibition, hits mostly inhibitors. hit rate 2.3% among 330,000. AID 504467, 2011; also: % is scaled to controls: 0 for no effect and ±100 for the full control effect; nearly all actives have a fitted effect of over 55% in size
#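 Step one: seed 2,000 cells per well. Step two: pin-transfer compound or DMSO alongside 5-fluorouridine. Step three: incubate 16 hr, 37 °C, 5% CO2. Step four: add ONE-Glo, wait 30 min, read luminescence.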
# The depositor's hits bear a star; u = inconclusive; x = no result shown; [ ] = remark or other dose. Calls follow the shape of the dose curve; as a rule, active = well fitted curve in the direction sought with a large enough effect; inconclusive = small, poorly fitted or top-dose-only effect, or another doubt; inactive = no such curve, though single readings can be large; an effect the other way counts as inactive or inconclusive. Potency is read from the fitted curve at half-maximal effect.
SMILES,FLuc modulator,ELG1 genotoxic,NPC1 prom act,Rab9 promoter act,SMN2 splice up,ELG1 repair inh
Cc1cccc(C)c1OC[C@H](C)N,x,x,x,x,1%[20.6 µM],x
CN(C(=O)CCc1nnc(-c2ccc(-c3ccccc3)cc2)o1)C1CCOCC1,17µM*,-7%,21%,21%,x,u
CCn1c(SCC(=O)c2ccc(O)c(O)c2)nnc1-c1ccccc1OC,-17%,0%,-1%,-1%,5%,-13%
O=C1c2ccccc2CN1CCSC(=S)N1CCSCC1,24µM*,14%,u,3.2µM*,15%,u
O=[N+]([O-])c1ccc(OCCO)c(P(=O)(c2ccccc2)c2ccccc2)c1,5%,6%,-1%,11%,x,0%
CCOc1ccc(N2C(=O)CC(NNc3nc4ccccc4s3)C2=O)cc1 (configuration not stated),-2%,0%,0%,-3%,x,-6%
Cc1cc(C)cc(-n2c(C)cc(/C=N/NC(=O)CN(c3c(C)cccc3C)S(C)(=O)=O)c2C)c1,0%,-2%,-1%,-35%,17%,-3%
CCCS(=O)(=O)N1CC(=O)N(c2cc(C)ccc2C)C(C)(C(=O)NC2CCCCCC2)C1 (configuration not stated),-4%,x,x,x,x,x
C/C(=N\NC(=O)c1c(Cl)cnn1C)c1cccc(NC(=O)c2ccc(C)cc2)c1,2.4µM*,4%,u,u,x,u
Oc1c(CNc2ccccc2)cc(COCc2ccccc2)c2cccnc12,0%,-1%,-14%,-15%,x,u
Cc1ccc(NC(=O)Nc2cc(C)on2)cc1,15µM*,-6%,u,u,u,u
CCC1CN(C(=O)N2CCC(C(=O)NCc3cccc(OC)c3OC)CC2)c2cc(C)ccc2O1 (configuration not stated),2%,-11%,-4%,0%,x,15µM*
CN(C)C=NC(=O)/C(C#N)=C/c1ccccc1,u,0%,-3%,12%,-2%,6%
CC(=O)C(C(C)=O)C(c1ccccc1)c1nc2ccccc2[nH]c1=O (configuration not stated),0%,1%,2%,-3%,x,22%
COc1ccc2nc3oc(C(=O)N4CCC(C(N)=O)CC4)cc3cc2c1,-27%,10%,21%,19%,23%,u
Cn1c(SCc2ccccc2)nnc1-c1cnccn1,-18%,20%,18%,6.3µM*,8%,u
COc1ccc2nc(SCC(=O)N3CCCCC3)c(C#N)cc2c1,-2%,1%,-2%,-3%,x,-2%
CCOC(=O)c1c(C)[nH]c(C(=O)N/N=C/c2cccc(OC)c2)c1C,u,0%,22%,21%,14%,u
Cc1cccc(/C(N)=N/OC(=O)CCCc2ccccc2)c1,9.5µM*,u,13%,9%,x,26%
COc1ccccc1N(C)S(=O)(=O)c1ccc(C(=O)Nc2ccc3nc(C)sc3c2)cc1,-18%,-13%,-1%,0%,-51%,26µM*
COc1ccccc1NS(=O)(=O)c1ccc2nc(CCl)[nH]c2c1,1%,0%,-10%,-4%,x,u
COc1ccc(-c2cc(C(=O)Nc3c(C)n(C)n(-c4ccccc4)c3=O)c3ccccc3n2)cc1OC,21µM*,-6%,-1%,1%,x,7.3µM*
COc1ccc(CCNC(=O)c2ccc3c(c2)N(Cc2ccc(F)cc2)CCS3)cc1OC,1%,-10%,-1%,-1%,6%,26µM*
O=C(O)c1cc(NN=Nc2cccc([N+](=O)[O-])c2)cc([N+](=O)[O-])c1,u,1%,-5%,-2%,x,-2%
CCOc1ccc(OCC)c(NC(=O)c2cnc(SC)nc2-c2ccccc2)c1,3%,x,x,x,x,x
SMILES,FLuc modulator,ELG1 genotoxic,NPC1 prom act,Rab9 promoter act,SMN2 splice up,ELG1 repair inh
Cc1ccc(S(=O)(=O)N2[C@@H](c3ccc(C(C)(C)C)cc3)C(C(=O)O)=CC[C@H]2c2ccc(C(C)C)cc2)cc1,x,-5%,x,x,x,16µM*
CCc1ccc2oc(-c3ccc(NC(C)=O)cc3)nc2c1,1.9µM*,3.3µM*,u,0.63µM*,x,u
CC/C=C\C/C=C\C/C=C\C/C=C\C/C=C\C/C=C\CCC(=O)O[C@H](COCCCCCCCCCCCCCCCC)COP(=O)([O-])OCC[N+](C)(C)C,x,x,x,x,0%,x
O=C1C=C(c2ccc(F)cc2OCc2ccccc2)C[C@@H](c2ccc(F)cc2)C1,-25%,1%,-10%,-3%,x,u
CCCCS(=O)(=O)/C=C\C=C/S(=O)(=O)CCCC,-8%,u,-35%,-48%,-128%,8.2µM*
COc1ccc(CNc2ncnc3c2[nH]c2cc(OC)c(OC)cc23)cc1,24µM*,10%,-3%,-4%,x,u
S=C(NC1CCCCC1)N1CCc2[nH]c3ccccc3c2C1,24µM*,10%,-4%,-10%,x,-4%
COc1ccc(C(=O)Nc2ccccc2C(=O)Nc2ccncc2)cc1,1.7µM*,u,u,u,x,u
O=C1/C(=C/c2ccco2)SC(=S)N1CC1CCCO1 (configuration not stated),17µM*,7%,-2%,21%,x,-10%
CCOC(=O)C1CCCN(C(=O)c2cccc(NC(=O)c3nsc4ccccc34)c2)C1 (configuration not stated),9.5µM*,x,x,x,x,x
COc1ccccc1/C=C1\S/C(=N/NC(=O)c2cccc(Br)c2)NC1=O,9.5µM*,-13%,-1%,-3%,-18%,1%
Cc1ccc(C)c(NC(=O)/C(C#N)=C/c2ccc[nH]2)c1,-4%,0%,24%,14%,x,2%
CCCn1c(NC(=O)c2cccc(S(=O)(=O)N3CCCC3)c2)nc2ccccc21,2%,-30%,-1%,-15%,-25%,8.2µM*
CCN(CC)c1ccc(C=Nc2ccc(C)cc2)c(O)c1,11µM*,1%,0%,3%,8%,4%
O=C(Oc1ccccc1/C=C\C(=O)c1cc2ccccc2o1)c1ccccc1,17µM*,u,4µM*,3.2µM*,u,u
CCOc1ccc(N(CC)C(=O)c2cc3c(s2)-c2ccc(Cl)cc2SC3)cc1,4%,x,x,x,u,x
O=C(N/N=C/c1cccc2ccccc12)c1ccccc1Cl,7.6µM*,6%,-2%,3%,x,28%
O=C1N=C(N2CCCC2)S/C1=C\c1cn[nH]c1-c1ccccc1,-15%,10%,14%,13%,9%,-17%
Cc1cccc(NS(=O)(=O)c2ccc3c(c2)CCN3C(=O)C2CCC2)c1,-12%,x,x,x,-58%,x
CN(CCO)c1c2c(nc3cc(-c4cccc(F)c4)nn13)CCCC2,24µM*,u,3.5µM*,3.5µM*,23%,u
CCc1ccc(-n2c(=O)c3sc4ccccc4c3n(CC(=O)N(CC)Cc3ccccc3)c2=O)cc1,4%,x,x,x,0%,x
